The values that follow come from article PMC7862700, “An all-to-all approach to the identification of sequence-specific readers for epigenetic DNA modifications on cytosine”.

Holding throughout (assay): DAPPL (digital affinity profiling via proximity ligation, sequencing); 10 mM Tris-HCl pH 7.5, 50 mM NaCl, 1 mM DTT, 4% glycerol, room temperature, 30 min; GST-TFs on glutathione beads, 16-mer random dsDNA library, 0.1% formaldehyde crosslink after washing; high values mean tight binding
What all share (conditions): protein: recombinant; tags: N-terminal GST; dsDNA, one strand shown

One assay addresses T1, ERF (Homo sapiens, UniProt P50548 1-548).
T1 sequence: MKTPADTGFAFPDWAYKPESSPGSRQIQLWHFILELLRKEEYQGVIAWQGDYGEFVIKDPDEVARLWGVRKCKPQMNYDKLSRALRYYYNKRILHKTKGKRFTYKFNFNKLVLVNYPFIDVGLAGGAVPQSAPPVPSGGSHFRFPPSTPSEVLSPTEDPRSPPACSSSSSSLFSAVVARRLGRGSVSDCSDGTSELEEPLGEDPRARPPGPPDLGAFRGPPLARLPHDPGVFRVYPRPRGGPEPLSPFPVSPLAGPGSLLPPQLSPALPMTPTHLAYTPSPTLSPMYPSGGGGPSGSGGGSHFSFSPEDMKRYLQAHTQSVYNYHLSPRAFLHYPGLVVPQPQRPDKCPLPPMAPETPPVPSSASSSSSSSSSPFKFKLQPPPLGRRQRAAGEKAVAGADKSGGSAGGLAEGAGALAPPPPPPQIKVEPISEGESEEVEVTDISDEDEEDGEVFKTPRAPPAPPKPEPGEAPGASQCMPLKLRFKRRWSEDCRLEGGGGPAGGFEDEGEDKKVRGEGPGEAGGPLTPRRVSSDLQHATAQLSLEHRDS
The method, boiled down: (§1)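 Yeast served to express human transcription factors as GST fusions, which were then captured on glutathione beads and labelled with DNA barcodes. Pooled with a tag-only sample, they were incubated with 200 nmole of a 16-mer random double-stranded DNA library for 30 min at room temperature in Tris/NaCl/DTT/glycerol buffer, washed, crosslinked with 0.1% formaldehyde, ligated by proximity, amplified by PCR and sequenced. Dividing each hexamer's read frequency for a factor by its frequency for the tag-only sample gives the binding signal.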

The next assay concerns the target T2, ETV3L (Homo sapiens, UniProt Q6ZN32 1-361).
T2 sequence: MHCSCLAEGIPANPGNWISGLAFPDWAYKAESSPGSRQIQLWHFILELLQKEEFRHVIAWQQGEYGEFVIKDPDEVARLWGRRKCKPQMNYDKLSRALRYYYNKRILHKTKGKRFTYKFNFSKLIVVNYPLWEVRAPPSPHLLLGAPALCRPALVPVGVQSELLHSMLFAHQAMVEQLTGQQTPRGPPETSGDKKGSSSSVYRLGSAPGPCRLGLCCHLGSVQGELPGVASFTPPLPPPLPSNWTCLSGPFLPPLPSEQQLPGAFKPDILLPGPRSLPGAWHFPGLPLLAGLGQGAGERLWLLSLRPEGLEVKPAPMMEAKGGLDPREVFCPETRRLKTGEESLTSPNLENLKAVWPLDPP
The method, boiled down:
as §1

For the next assay, the target named is T3, ETS2 (Homo sapiens, UniProt P15036 1-469).
T3 sequence: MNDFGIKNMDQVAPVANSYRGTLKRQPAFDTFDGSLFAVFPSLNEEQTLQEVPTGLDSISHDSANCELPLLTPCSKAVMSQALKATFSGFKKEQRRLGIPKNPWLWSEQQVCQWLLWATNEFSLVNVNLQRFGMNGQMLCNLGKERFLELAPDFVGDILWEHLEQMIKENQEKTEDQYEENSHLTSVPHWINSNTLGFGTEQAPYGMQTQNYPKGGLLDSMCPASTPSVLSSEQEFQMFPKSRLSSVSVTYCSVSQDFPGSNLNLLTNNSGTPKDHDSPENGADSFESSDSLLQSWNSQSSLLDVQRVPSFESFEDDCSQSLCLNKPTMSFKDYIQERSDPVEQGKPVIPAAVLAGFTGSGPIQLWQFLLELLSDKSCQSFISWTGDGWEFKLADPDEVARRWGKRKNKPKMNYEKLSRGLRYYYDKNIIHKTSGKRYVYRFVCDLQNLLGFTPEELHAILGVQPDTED
The method, boiled down:
as §1

The target in a further assay is T4, SPDEF (Homo sapiens, UniProt O95238 1-335).
T4 sequence: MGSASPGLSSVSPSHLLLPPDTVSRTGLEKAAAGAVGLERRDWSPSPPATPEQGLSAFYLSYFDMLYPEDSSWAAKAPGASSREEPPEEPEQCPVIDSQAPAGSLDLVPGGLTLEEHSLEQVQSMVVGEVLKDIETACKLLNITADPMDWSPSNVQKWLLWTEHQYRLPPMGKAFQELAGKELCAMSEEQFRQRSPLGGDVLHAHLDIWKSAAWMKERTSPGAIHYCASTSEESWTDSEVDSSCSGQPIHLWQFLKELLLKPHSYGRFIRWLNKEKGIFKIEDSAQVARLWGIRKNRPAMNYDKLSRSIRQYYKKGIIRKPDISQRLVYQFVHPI
The method, boiled down:
as §1

Another assay deals with T5, ETV7 (Homo sapiens, UniProt Q9Y603 1-341).
T5 sequence: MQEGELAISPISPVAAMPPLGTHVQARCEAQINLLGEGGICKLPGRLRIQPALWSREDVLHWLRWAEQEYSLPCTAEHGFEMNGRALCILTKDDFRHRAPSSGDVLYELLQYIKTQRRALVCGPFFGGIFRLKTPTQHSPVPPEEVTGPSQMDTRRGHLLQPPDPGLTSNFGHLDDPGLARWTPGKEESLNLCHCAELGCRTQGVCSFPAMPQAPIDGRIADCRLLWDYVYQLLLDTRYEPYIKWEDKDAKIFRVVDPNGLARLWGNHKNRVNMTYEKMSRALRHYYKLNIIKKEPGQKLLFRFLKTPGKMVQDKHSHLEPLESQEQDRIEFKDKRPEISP
The method, boiled down: as §1

Another assay has as its target T6, ELF5 (Homo sapiens, UniProt Q9UKW6-2 1-255).
T6 sequence: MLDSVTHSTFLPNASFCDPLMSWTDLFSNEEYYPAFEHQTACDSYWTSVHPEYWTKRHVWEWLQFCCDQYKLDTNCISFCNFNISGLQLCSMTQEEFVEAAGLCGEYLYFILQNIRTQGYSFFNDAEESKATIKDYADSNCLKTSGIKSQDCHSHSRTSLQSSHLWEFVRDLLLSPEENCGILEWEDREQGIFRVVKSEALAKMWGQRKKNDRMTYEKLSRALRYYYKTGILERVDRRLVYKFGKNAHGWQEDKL
The method, boiled down:
as §1

The target in another assay is T7, ETV3 (Homo sapiens, UniProt P41162-2 1-143).
T7 sequence: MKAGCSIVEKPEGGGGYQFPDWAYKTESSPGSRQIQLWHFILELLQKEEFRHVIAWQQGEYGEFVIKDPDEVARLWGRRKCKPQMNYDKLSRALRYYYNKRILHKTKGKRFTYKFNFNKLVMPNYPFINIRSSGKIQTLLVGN
In a few lines:
as §1

A further assay addresses ETV6 (Homo sapiens, UniProt P41212 1-452). The method, boiled down: as §1

Chain of ETV6 (P41212 whole entry): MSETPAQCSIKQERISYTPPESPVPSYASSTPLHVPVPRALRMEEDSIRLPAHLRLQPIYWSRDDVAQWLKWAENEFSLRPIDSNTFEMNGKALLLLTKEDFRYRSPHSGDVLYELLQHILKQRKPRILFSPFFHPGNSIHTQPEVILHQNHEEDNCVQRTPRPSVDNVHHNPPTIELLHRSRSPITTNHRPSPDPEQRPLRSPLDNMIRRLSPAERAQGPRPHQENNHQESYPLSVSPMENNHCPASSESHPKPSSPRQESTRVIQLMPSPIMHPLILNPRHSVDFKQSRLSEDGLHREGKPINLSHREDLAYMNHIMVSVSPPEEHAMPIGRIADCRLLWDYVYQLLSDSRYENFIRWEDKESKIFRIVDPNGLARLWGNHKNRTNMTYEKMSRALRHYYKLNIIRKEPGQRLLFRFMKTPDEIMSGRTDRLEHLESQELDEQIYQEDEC

Regarding GTATAA, the binding signal is 1.13 fold enrichment (6-mer frequency, TF over GST control) with ERF; 1.14 fold enrichment (6-mer frequency, TF over GST control) with ETV3L; 1.08 fold enrichment (6-mer frequency, TF over GST control) with ETS2; 1.07 fold enrichment (6-mer frequency, TF over GST control) in the assay with SPDEF; 1.11 fold enrichment (6-mer frequency, TF over GST control) with ETV7; 1.11 fold enrichment (6-mer frequency, TF over GST control) in the assay with ELF5. In addition, the binding signal is 1.08 fold enrichment (6-mer frequency, TF over GST control) in the assay with ETV3 and 1.08 fold enrichment (6-mer frequency, TF over GST control) in the assay with ETV6.
In the case of AGTGGC, the binding signal was 1.27 fold enrichment (6-mer frequency, TF over GST control) with ERF; 1.15 fold enrichment (6-mer frequency, TF over GST control) with ETV3L; 1.22 fold enrichment (6-mer frequency, TF over GST control) with ETS2; 1.1 fold enrichment (6-mer frequency, TF over GST control) with SPDEF; 1.11 fold enrichment (6-mer frequency, TF over GST control) with ETV7; 1.22 fold enrichment (6-mer frequency, TF over GST control) in the assay with ELF5. Besides, the binding signal was 1.27 fold enrichment (6-mer frequency, TF over GST control) with ETV3 and 1.27 fold enrichment (6-mer frequency, TF over GST control) with ETV6.
Turning to TGGTTC, the binding signal was 1.34 fold enrichment (6-mer frequency, TF over GST control) with ERF; 1.36 fold enrichment (6-mer frequency, TF over GST control) with ETV3L; 1.32 fold enrichment (6-mer frequency, TF over GST control) with ETS2; 1.35 fold enrichment (6-mer frequency, TF over GST control) in the assay with SPDEF; 1.48 fold enrichment (6-mer frequency, TF over GST control) with ETV7; 1.41 fold enrichment (6-mer frequency, TF over GST control) with ELF5. Besides, the binding signal with ETV3 is 1.44 fold enrichment (6-mer frequency, TF over GST control); in the assay with ETV6 it was 1.32 fold enrichment (6-mer frequency, TF over GST control).
With CACATC, the binding signal with ERF is 1.39 fold enrichment (6-mer frequency, TF over GST control); with ETV3L, 1.41 fold enrichment (6-mer frequency, TF over GST control); with ETS2, 1.38 fold enrichment (6-mer frequency, TF over GST control); in the assay with SPDEF it was 2.09 fold enrichment (6-mer frequency, TF over GST control); with ETV7, 1.38 fold enrichment (6-mer frequency, TF over GST control); in the assay with ELF5, 1.42 fold enrichment (6-mer frequency, TF over GST control). Moreover, the binding signal with ETV3 was 1.49 fold enrichment (6-mer frequency, TF over GST control); with ETV6 it was 1.5 fold enrichment (6-mer frequency, TF over GST control).
CTCCGT: the binding signal with ERF is 1.07 fold enrichment (6-mer frequency, TF over GST control); with ETV3L it was 1.19 fold enrichment (6-mer frequency, TF over GST control); in the assay with ETS2, 1.22 fold enrichment (6-mer frequency, TF over GST control); in the assay with SPDEF, 1.05 fold enrichment (6-mer frequency, TF over GST control); with ETV7, 1.33 fold enrichment (6-mer frequency, TF over GST control); in the assay with ELF5, 1.14 fold enrichment (6-mer frequency, TF over GST control). The binding signal was 1.22 fold enrichment (6-mer frequency, TF over GST control) with ETV3 and 1.16 fold enrichment (6-mer frequency, TF over GST control) with ETV6.
As for TCATCA, the binding signal was 1.23 fold enrichment (6-mer frequency, TF over GST control) with ERF; 1.18 fold enrichment (6-mer frequency, TF over GST control) with ETV3L; 1.15 fold enrichment (6-mer frequency, TF over GST control) in the assay with ETS2; 1.12 fold enrichment (6-mer frequency, TF over GST control) with SPDEF; 1.15 fold enrichment (6-mer frequency, TF over GST control) in the assay with ETV7; 1.16 fold enrichment (6-mer frequency, TF over GST control) with ELF5. Further, the binding signal with ETV3 is 1.22 fold enrichment (6-mer frequency, TF over GST control); in the assay with ETV6, 1.08 fold enrichment (6-mer frequency, TF over GST control).
TCTGTT: the binding signal with ERF was 1.43 fold enrichment (6-mer frequency, TF over GST control); with ETV3L, 1.32 fold enrichment (6-mer frequency, TF over GST control); with ETS2, 1.48 fold enrichment (6-mer frequency, TF over GST control); with SPDEF, 1.35 fold enrichment (6-mer frequency, TF over GST control); with ETV7, 1.46 fold enrichment (6-mer frequency, TF over GST control); with ELF5 it was 1.4 fold enrichment (6-mer frequency, TF over GST control). The binding signal with ETV3 is 1.25 fold enrichment (6-mer frequency, TF over GST control); with ETV6, 1.35 fold enrichment (6-mer frequency, TF over GST control).
CCGCGT: the binding signal with ERF is 1.08 fold enrichment (6-mer frequency, TF over GST control); with ETV3L, 1.11 fold enrichment (6-mer frequency, TF over GST control); with ETS2, 1.13 fold enrichment (6-mer frequency, TF over GST control); in the assay with SPDEF it was 1.12 fold enrichment (6-mer frequency, TF over GST control); with ETV7, 1.21 fold enrichment (6-mer frequency, TF over GST control); with ELF5 it was 1.27 fold enrichment (6-mer frequency, TF over GST control). In addition, the binding signal with ETV3 was 1.13 fold enrichment (6-mer frequency, TF over GST control); with ETV6, 1.16 fold enrichment (6-mer frequency, TF over GST control).
